The campaign covered roughly 340,000 compounds. About 2,100 (0.62%) were called active.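 Rule for the calls: active = first-screen hits whose inhibition reached a set limit at any dose in the follow-up dose series; inconclusive = inhibition above the set first-screen limit but never retested; inactive = the rest.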 These entries were drawn from the full list. Measured potencies and affinities stand elsewhere.
target: Rac GTPase-activating protein 1 (Homo sapiens) (UniProt Q9H0H5); assay: blockers of MgcRacGAP-driven Rac1 GTP hydrolysis – biochemical, ADP Hunter fluorescence, primary and confirmatory, confirmation (AID 624330); conditions: MgcRacGAP-stimulated Rac1 GTP hydrolysis, at 30 µM, hits give high values, GST-tagged Rac1 F28L mutant substrate;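 note: fluorescence reports GDP produced by GAP-driven GTP hydrolysis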
Sequence (Q9H0H5 whole entry, looked up): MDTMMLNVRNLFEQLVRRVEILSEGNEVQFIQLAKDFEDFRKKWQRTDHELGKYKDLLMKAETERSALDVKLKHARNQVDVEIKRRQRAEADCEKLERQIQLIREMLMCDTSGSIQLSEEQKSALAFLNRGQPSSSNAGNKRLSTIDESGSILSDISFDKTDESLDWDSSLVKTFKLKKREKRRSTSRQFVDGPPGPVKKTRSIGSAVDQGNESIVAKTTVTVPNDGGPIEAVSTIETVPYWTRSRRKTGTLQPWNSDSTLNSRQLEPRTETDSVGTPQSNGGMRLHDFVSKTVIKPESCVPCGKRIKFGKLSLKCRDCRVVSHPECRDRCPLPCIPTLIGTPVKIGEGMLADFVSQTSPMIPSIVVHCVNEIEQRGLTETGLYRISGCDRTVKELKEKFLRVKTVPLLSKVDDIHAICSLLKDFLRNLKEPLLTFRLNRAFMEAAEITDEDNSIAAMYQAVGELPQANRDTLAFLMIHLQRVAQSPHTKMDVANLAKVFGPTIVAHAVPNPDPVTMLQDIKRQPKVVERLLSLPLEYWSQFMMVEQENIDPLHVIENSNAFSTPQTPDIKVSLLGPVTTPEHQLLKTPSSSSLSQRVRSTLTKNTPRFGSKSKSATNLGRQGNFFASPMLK

inhibition, inactive:
CCN(CC)CCNc1ccc(Cl)cc1[N+](=O)[O-] 4.03%
CCN(CC)CCNc1cccc2sc3ccccc3c(=O)c12 19.4%
C#CCOCCOCCOCCNc1nc(N2CCN(C(=O)[C@H]([C@@H](C)CC)n3cc(CCCN=C(N)N)nn3)CC2)nc(N2CCN(C(=O)[C@H](CCCCN)n3cc(CCC(=O)O)nn3)CC2)n1 -4.54%
CCOc1ccc(CNc2ccc(N3CCN(Cc4ccccc4)CC3)cc2)cc1 30.8%
O=C(CN1CCN(Cc2ccc(F)cc2)CC1)NCc1ccccc1 9.4%
O=C(CCS(=O)(=O)c1ccc(F)cc1)Nc1ccc(N2CCN(Cc3ccccc3)CC2)cc1 3.53%
CC(=O)Nc1ccc(N2CCN(Cc3ccccc3)CC2)cc1 11.2%
Cc1ccc(NC(=O)c2ccccc2Cl)cc1-n1cnnn1 3.88%
CCOc1ccc(S(=O)(=O)NN2Cc3ccccc3C2=N)cc1 7.55%
COc1ccc(OC)c(S(=O)(=O)N(C)CC(=O)N2CCN(c3ccc(F)cc3)CC2)c1 5.44%
Cc1cc(C(=O)NC2CCCC2)on1 2.61%
CCOc1ccc2c(c1)C(=NNC(=O)c1ccccn1)c1cc(OCC)ccc1-2 -24.9%
COc1ccc2c(c1)C(=NNC(=O)c1ccccn1)c1cc(OC)ccc1-2 12.9%
Cc1cc(C)n(C(=O)CNc2cccc(Cl)c2C)n1 5.52%
Cc1ccc(NC2(C#N)CCCC2)cc1 4.1%
N#CC1(Nc2ccc(Br)cc2)CCCC1 2.57%
COc1ccc(C(CNC(=O)c2ccc(S(=O)(=O)N(C)C)cc2)N2CCCC2)cc1 (stereo not drawn) -5.33%
N#CC1(NC(=O)CSc2nnc3n2CCCCC3)CCCCC1 4.53%
CC(NC(=O)COC(=O)c1ccc(S(=O)(=O)N2CCOCC2)cc1)c1ccccc1 (stereo not drawn) -3.85%
Cc1c(NC(=O)Cc2cccs2)cccc1[N+](=O)[O-] 6.13%
Oc1ccc(/C=N/Nc2cc(N3CCCC3)nc(N3CCCC3)n2)cc1O 23.7%
Oc1cccc(/C=N/Nc2cc(N3CCOCC3)nc(N3CCOCC3)n2)c1 18.3%
Cc1cccc(/C=N/Nc2cc(N3CCOCC3)nc(N3CCOCC3)n2)c1 -20.8%
Oc1ccccc1/C=N/Nc1cc(N2CCCC2)nc(N2CCCC2)n1 -4.19%
Oc1ccc(/C=N/Nc2cc(N3CCCC3)nc(N3CCCC3)n2)cc1 7.45%
CC(C)c1ccc(/C=N/Nc2cc(N3CCOCC3)nc(N3CCOCC3)n2)cc1 2.24%
O=C(Cn1c(-c2ccccc2)noc1=O)N1CCC(Cc2ccccc2)CC1 5.27%
O=C(CNCc1ccccc1)Nc1cccc(Cl)c1Cl 27.2%
CCCCCN(C(=O)CCC(=O)OCC(=O)c1c(C)cc(C)cc1C)c1c(N)n(CCCC)c(=O)[nH]c1=O 3.32%
CCN(C(=O)c1c(N)cnn1C)c1ccccc1 -2.97%
COc1ccc(N2CCN(C(=O)COC(=O)c3cccc(S(=O)(=O)Nc4cccc(C)c4)c3)CC2)cc1 5.68%
CCOC(=O)c1oc2cccc(O)c2c1C 5.83%
CCOC(=O)c1oc2cc(C)cc(C)c2c1C 4.4%
Cc1ccc(-n2ncc3c2CC(C)(C)CC3NC(=O)c2c(C)noc2C)cc1 (stereo not drawn) 5.31%
CC(=O)Nc1ccc(S(=O)(=O)Nc2cc(C)cn(Cc3ccccc3)c2=O)cc1 3.18%
O=C(CN1CCN(S(=O)(=O)c2ccc(F)c(Cl)c2)CC1)N1CCc2ccccc2C1 2.62%
O=C(CN1CCN(S(=O)(=O)c2ccc3ccccc3c2)CC1)N1CCc2ccccc2C1 10.7%
O=C(CN1CCN(S(=O)(=O)c2cc(C(F)(F)F)ccc2Cl)CC1)N1CCc2ccccc2C1 9.9%
COc1ccc(S(=O)(=O)N2CCN(CC(=O)N3CCc4ccccc4C3)CC2)cc1OC 7.25%
Cc1cc(OCC(=O)NCC(c2ccc(F)cc2)N2CCOCC2)ccc1Cl (stereo not drawn) 3.16%
O=C(CCc1ccc(S(=O)(=O)N2CCOCC2)cc1)Oc1ccccc1 8.54%
O=C(CN1CCCC1)Nc1c2c(nc3ccccc13)N(Cc1ccccc1)CC2 3.93%
CN1CCN(CC(=O)Nc2cc(N(C)C)nc3ccccc23)CC1 27.1%
O=C(CN1CCCCC1)Nc1c2c(nc3ccccc13)N(c1ccccc1)CC2 20.7%
CN(C)c1cc(NC(=O)CN2CCOCC2)c2ccccc2n1 0.97%
CCCCc1nc2ccccc2c(NC(=O)CN2CCCC2)c1CCC 28.9%
CCCCc1nc2ccccc2c(NC(=O)CNC(C)(C)C)c1CCC 20.5%
CCCn1c(=O)c(C(=O)NCC2CCCO2)c(O)c2ccccc21 (stereo not drawn) 5.01%
O=C1c2ccccc2C(=O)N1CCCCNc1ccccc1 -2.64%
COC(=O)c1sc2ncccc2c1OCc1ccc(Cl)cc1 1.91%
N#C/C(=C\c1ccc2c(c1)OCCO2)C(=O)NC1CCCCC1 4%
C=CCOC(=O)COc1ccc2c(C)c(C)c(=O)oc2c1C -6.38%
COCCNC(=O)c1cc2c(=O)[nH]c3ccccc3c2s1 6.07%
CCOc1ccc(/C=N/Nc2ccc(C(F)(F)F)cc2[N+](=O)[O-])cc1O 13.1%
O=C(CCc1nc2ccccc2c(=O)[nH]1)Nc1ccc(F)c([N+](=O)[O-])c1 2.61%
Clc1ccc(C2=Nc3cc(Cl)ccc3OC2)cc1 12.9%
CCC1=Nc2cc(C(=O)O)ccc2Sc2ccc(Cl)cc21 6.46%
CCOc1ccc2nc(SCC(=O)NCc3ccc(OC)cc3)[nH]c2c1 6.56%
Cc1ccc2c(c1)N(C(=O)CCC(=O)N1CCN(c3ccccc3)CC1)CCO2 11.2%
CCN(CC)c1ccc(/C=N/NC(=O)CNC(=O)C2COc3ccccc3O2)c(O)c1 (stereo not drawn) 5%
COc1ccc(/C=N\NC(=O)CNC(=O)C2COc3ccccc3O2)cc1[N+](=O)[O-] (stereo not drawn) 5.39%
O=C(CNC(=O)C1COc2ccccc2O1)N/N=C\c1cccc(O)c1 (stereo not drawn) 3.96%
COc1ccc(/C=N/NC(=O)CNC(=O)C2COc3ccccc3O2)cc1OC (stereo not drawn) 6.43%
CCOC(=O)N1CCN(C(=O)COC(=O)c2cc(C)ccc2C)CC1 -2.55%
CCOc1ccccc1NC(=O)CN(c1ccc(C)cc1)S(=O)(=O)c1c(C)n[nH]c1C 0.88%
Cc1cc(C(=O)O)ccc1NCc1ccncc1 7.32%
COCCN(CC(=O)NC1CCCCC1)C(=O)CCCC(=O)Nc1ccccn1 -5.13%
COC(=O)c1ccc(C(=O)OC)c(NC(=S)N2CCCCC2C)c1 (stereo not drawn) 8.35%
O=C(CN1CCN(c2ccccc2)CC1)NC(=O)NCc1ccco1 5.31%
COc1ccc(N2CCN(CC(=O)Nc3ccc(C)cc3Br)CC2)cc1 -18.4%
Cc1ccc(NC(=O)NC(=O)CN2CCC(C(N)=O)CC2)c(C)c1 -2.71%
O=C(CN1CCN(c2ccc(F)cc2)CC1)NC(=O)NCc1ccco1 -4.47%
Cc1ccccc1NC(=O)c1ccccc1NC(=O)c1ccco1 4.69%
Cn1cccc1C(=O)OCc1ccc(F)cc1 5.26%
Cc1ccn2c(C(=O)N/N=C/c3ccc(Cl)cc3)c(C)nc2c1 8.94%
COc1ccc(OC)c(/C=N\NC(=O)c2c(C)nc3cc(C)ccn23)c1 -1.68%
COc1ccc(/C=N/NC(=O)c2c(C)nc3ccccn23)cc1[N+](=O)[O-] 0.27%
Cc1nc2ccccn2c1C(=O)N/N=C/c1ccc(F)cc1 6.23%
CN(CC1CCOCC1)C(=O)CC1C(=O)NCCN1Cc1cccc(Oc2ccccc2)c1 (stereo not drawn) -8.59%
O=C(CSc1nnc(CNC(=O)c2c(F)cccc2F)o1)NCCc1ccccc1 6.85%
CCN1C(=O)[C@@H]2[C@H](C1=O)[C@@H]1C(=O)Nc3ccccc3C(=O)N1[C@@H]2c1ccc(OC)cc1 3.37%
O=C(Nc1ccccc1C(=O)NCCc1ccccc1)c1cnccn1 8.13%
N#Cc1cc(-c2ccccc2)cnc1Sc1ccccc1 -2.07%
CCN(CC)CCCNC(=O)Cc1c(C(=O)O)n(C)c2ccccc12 7.17%
c1ccc(C(CN2CCOCC2)c2ccccc2)cc1 14.5%
CCN1CCN(CC(O)COC(c2ccccc2)c2ccccc2)CC1 (stereo not drawn) 0.21%
CC(=O)c1ccc(N2CCN(CC(O)COC(c3ccccc3)c3ccccc3C)CC2)cc1 (stereo not drawn) 12.8%
Cc1ccccc1C(OCC(O)CN1CCC(C(N)=O)CC1)c1ccccc1 (stereo not drawn) 6.34%
OC(COC(c1ccccc1)c1ccccc1)CN1CCCCC1 (stereo not drawn) 6.55%
CCOC(=O)N1CCN(CC(c2ccccc2)c2ccccc2)CC1 20.9%
Cc1nnsc1C(=O)Nc1ccc(S(=O)(=O)N2CCCC(C)C2)cc1 (stereo not drawn) -21.6%
Cc1cc([N+](=O)[O-])nn1CC(=O)NCc1ccc(Cl)cc1 0.89%
COC(=O)Cc1c(OC)ccn(CCc2c[nH]c3ccccc23)c1=O 8.25%
